High-throughput results deposited in PubChem by The Scripps Research Institute Molecular Screening Center.
This is a sample that favours compounds with a hit; in the whole collection about 2.6% have one here.
KLF5 inhibitor = KLF5 expression inhibitors, primary screen, DLD-1 cells, luminescence. inhibition, % at 5 µM. actives 0.23% (n = 290,000). AID 1700, 2009. DLD-1 KLF5 promoter-luciferase reporter;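 active = inhibition above a per-plate limit of that plate's mean compound inhibition plus 3 SD, cut at about 60% in these data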;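 also: 0% = DMSO wells and 100% = LY294002 at 200 µM; higher means less KLF5 promoter-driven luciferase light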
DNA FID counter = compounds displacing fluorescent DNA intercalator, primary screen, artefact control for HCV NS3 helicase inhibitor project, biochemical, FID fluorescence; DNA fluorescent intercalator displacement; inhibition, % at 7.9 µM; actives 0.17% (n = 290,000); AID 1845, 2009; in the data active = inhibition above about 37%;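 also: 0% = vehicle and 100% = reference compound; higher means more ethidium bromide displaced from hairpin DNA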
IEC-6 cytotox = cytotoxicity in IEC-6 intestinal epithelial cells, primary screen, cytotoxicity control for KLF5 inhibitor project, cell-based, luminescence; IEC-6 cytotoxicity, luminescence viability; inhibition, % at 5 µM; actives 0.78% (n = 290,000); AID 1825, 2009;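 also: 0% = plate median of test compound wells and 100% = cytotoxic reference compound wells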
Ba/F3 V617F tox = reduced viability of JAK2V617F-dependent Ba/F3 cells, primary screen, JAK2V617F inhibitor project, cell-based, Ba/F3 EpoR-JAK2V617F, luminescence | ATP luminescence | inhibition, % at 5.6 µM | actives 1.1% (n = 220,000) | AID 1446, 2008;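 active = inhibition above the campaign mean plus 3 SD over all tested compounds, cut at about 24% in these data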;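 also: cytokine-independent growth of Ba/F3 cells driven by EpoR plus mutant JAK2; 0% = DMSO-treated cells and 100% = JAK inhibitor I control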
BaF3 parental = parental Ba/F3 cell viability inhibition, counter-screen for JAK2V617F inhibitor project, murine pro-B, CellTiter-Glo luminescence; CellTiter-Glo ATP luminescence; inhibition, % at 5.6 µM; actives 1.1% (n = 220,000); AID 1486, 2009;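 active = inhibition above a per-campaign cutoff, the mean inhibition of all tested compounds plus 3 SD, cut at about 27% in these data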;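 also: 0% = DMSO wells and 100% = JAK Inhibitor I control wells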
GPR7 antagonist = GPR7 receptor antagonists, primary screen, cell-based, fluorescence, single concentration; Neuropeptides B/W receptor type 1 (Homo sapiens), P48145; GPR7-expressing cells, fluorescence antagonist assay; inhibition, % at 4.4 µM; actives 1.1% (n = 290,000); AID 1861, 2009; in the data active = inhibition above about 16%, passing the limit was not always enough;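 also: cells stimulated with the agonist NPW; 0% = agonist with vehicle and 100% = vehicle without agonist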
Target sequence (P48145 whole entry, looked up): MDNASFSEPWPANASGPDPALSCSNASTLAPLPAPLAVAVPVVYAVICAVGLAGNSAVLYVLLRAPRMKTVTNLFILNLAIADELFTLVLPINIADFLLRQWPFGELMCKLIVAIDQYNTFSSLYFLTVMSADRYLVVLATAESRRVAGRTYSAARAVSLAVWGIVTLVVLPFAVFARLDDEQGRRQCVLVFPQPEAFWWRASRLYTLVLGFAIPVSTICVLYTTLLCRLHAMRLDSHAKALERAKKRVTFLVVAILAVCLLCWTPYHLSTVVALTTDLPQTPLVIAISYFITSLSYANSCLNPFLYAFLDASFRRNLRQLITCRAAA
IEC-6 cytotox cf = cytotoxic compounds in IEC-6 epithelial cells, confirmation, cytotoxicity control, cell-based, luminescence | shares compounds with IEC-6 cytotox | IEC-6 rat intestinal epithelial viability | inhibition, % at 5 µM | actives 63% (n = 1,900);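 also: 0% = vehicle and 100% = reference cytotoxic drug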
GPR7 antag cf = GPR7 receptor antagonists, confirmation, cell-based, fluorescence, single concentration. inhibition, % at 4.4 µM. shares compounds with GPR7 antagonist. actives 52% (n = 2,400). AID 1952, 2009. GPR7-expressing cells, calcium fluorescence antagonist mode; in the data active = inhibition above about 24%;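 also: stimulated with the GPR7 agonist NPW; 0% = agonist plus vehicle and 100% = vehicle alone without agonist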
MCHR1 antag = MCHR1 antagonists in cells, counter-screen for GPR7 antagonist project, cell-based, fluorescence, human; shares compounds with GPR7 antagonist; MCHR1-expressing cells, fluorescence antagonist assay; inhibition, % at 4.4 µM; actives 62% (n = 2,400); AID 2148, 2009;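 also: 0% = vehicle with agonist and 100% = vehicle without agonist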
Numbers without * were called inactive; . = no result given; ! = not active in a repeat. Rule as the data show it, unless noted: active = inhibition above about 22%; inactive = the rest.

SMILES | KLF5 inhibitor | DNA FID counter | IEC-6 cytotox | Ba/F3 V617F tox | BaF3 parental | GPR7 antagonist | GPR7 antag cf | MCHR1 antag | others
COc1cc(OC)cc(C(=O)Nc2cccc3c2CCCC3)c1 | -3 | -21 | 2 | . | . | 32* | 21 | 16
Cc1ccc2sc(N(CCCN(C)C)C(=O)CCS(=O)(=O)c3ccccc3)nc2c1C | 5 | 41* | 24* | . | . | 48* | 43* | 51* | IEC-6 cytotox cf=5
O=S(=O)(Nc1ccncc1Cl)c1cccc(Cl)c1Cl | -23 | -5 | -6 | -2 | -5 | -16 | . | .
CC[n+]1c(/C=C/N(C)c2ccccc2)n(-c2ccccc2)c2ccc(-c3nc4ccccc4s3)cc21 | 29 | 41* | 58* | . | . | 84* | 95* | 89* | IEC-6 cytotox cf=12
CS(=O)(=O)Nc1cccc(C2=NN(C(=O)c3ccco3)C(c3ccco3)C2)c1 (configuration not stated) | -17 | -32 | -1 | . | . | -5 | . | .
CS(=O)(=O)c1ncc(Cl)c(C(=O)Nc2ccc(OC(F)F)cc2)n1 | -6 | 5 | 99* | . | . | 51* | 88* | 94* | IEC-6 cytotox cf=29*
Cc1csc2nnc(N)n12 | -21 | 0 | 0 | 0 | 4 | -6 | . | .
Cn1c(O)c(N=Nc2ccccc2[N+](=O)[O-])c2ccccc21 | -16 | -1 | 6 | . | . | -4 | . | .
CC1(C)C2CCC(C2)C1(C)NC(=O)CNCC1CCCCC1 (configuration not stated) | -1 | 19 | 0 | 4 | 7 | 33* | 38* | 22*
CC1CCC(C(C)C)C(OC(=O)Cn2c(-c3ccccc3)[n+](C)c3ccccc32)C1 (configuration not stated) | 18 | 31 | 28*! | 101* | 93* | 86* | 92* | 83* | IEC-6 cytotox cf=18
CCOC(=O)c1ccc2ncc(C(=O)OCC)c(Nc3ccc(N4CCOCC4)cc3)c2c1 | -14 | -2 | 0 | 0 | 7 | -9 | . | .
O=C(CNc1cccc([N+](=O)[O-])c1)NCCCc1ccccc1 | -8 | -6 | 6 | . | . | 3 | . | .
CN(C)C(=O)c1cc(F)ccc1Sc1cc(Cl)ccc1Cl | -28 | -12 | 1 | -1 | 0 | -7 | . | .
O=C(O)C1C2C=CC(O2)C1C(=O)NCc1ccc(Cl)cc1 (configuration not stated) | -21 | -1 | 0 | -4 | 0 | -11 | . | .
COc1ccc(C(=O)/C=C/c2ccc(N(C)C)cc2)c(OC)c1 | 1 | -14 | 4 | -1 | 2 | 32* | 58* | 81*
COc1ccc(C2=NOC(COc3ccc4c(C)cc(=O)oc4c3)C2)c(OC)c1 (configuration not stated) | 49 | -25 | 60* | 78* | 70* | 22* | 34* | 34* | IEC-6 cytotox cf=56*
Cc1cccc(Nc2nc(N)nc(-c3oc4ccccc4c3C)n2)c1 | -63 | -8 | 12 | -5 | 4 | -15 | . | .
CCOc1cc(CNC2CCCC2)cc(Cl)c1OCc1ccccc1 | -1 | 39* | 9 | 3 | 5 | 26* | 40* | 30*
CC(C)C(=O)N1CCN(c2ccccc2NC(=O)c2ccc([N+](=O)[O-])o2)CC1 | -8 | -28 | 26* | . | . | 35* | 28* | 21 | IEC-6 cytotox cf=23*
COC(=O)c1cc2c(C)nn(C)c2s1 | -7 | -3 | 0 | 0 | 2 | -10 | . | .
